Hit rate of the full screen: of about 5,500 compounds, about 2,000 (36%) were called active. About 18% were inconclusive and are not listed. Cut-off read from the data, not from the text of the source: active = normalized growth mostly below about 0.91 (no sharp cut-off); inconclusive = no clear call, values can overlap the other calls; inactive = mostly above about 0.92. This is one part of the list.
Experiment: chemical genetic growth profiling, strain panel (AID 1159580);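 note: tested at 20 µM; growth read once vehicle control cultures reached saturation at 30 °C; 1 = growth at the plate median or of vehicle wells; lower values mean less growth of the strain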
Conditions: S. cerevisiae deletion strains, growth OD
[1] = locus YAL040C, strain CLN3, hits give low values
[2] = locus YCL061C, strain MRC1 (second series), hits give low values
[3] = locus YDR363W, strain ESC2, hits give low values
[4] = locus YER002W, strain NOP16, hits give low values
[5] = locus YMR307W, strain GAS1, hits give low values
[6] = locus YNL175C, strain NOP13, hits give low values
[7] = locus YNL197C, strain WHI3, hits give low values
[8] = locus YNL224C, strain SQS1, hits give low values
[9] = locus YOR083W, strain WHI5 (second series), hits give low values
[10] = locus YPL055C, strain LGE1, hits give low values
[11] = locus YPL241C, strain CIN2, hits give low values

Measured: normalized growth

CN1CC(C(=O)NC2(C)OC3(O)C4CCCN4C(=O)C(Cc4ccccc4)N3C2=O)CC2c3cccc4[nH]cc(c34)CC21 (stereo not drawn)
inactive: [1] 0.995 | [2] 0.992 | locus YDR150W, strain NUM1, hits give low values 0.99 | [3] 0.974 | [4] 0.988 | locus YMR263W, strain SAP30, hits give low values 0.987 | [5] 0.965 | locus YNL128W, strain TEP1, hits give low values 0.994 | [6] 1.01 | [7] 0.985 | [8] 1 | [9] 0.98 | [10] 0.905 | [11] 0.995

CC(C)[C@@]1(NC(=O)[C@@H]2C[C@@H]3c4cccc5[nH]cc(c45)C[C@H]3N(C)C2)O[C@@]2(O)[C@@H]3CCCN3C(=O)[C@H](Cc3ccccc3)N2C1=O
inactive: locus YAL013W, strain DEP1, hits give low values 0.941 | [1] 0.972 | [2] 0.974 | [3] 0.945 | [4] 0.981 | locus YGR078C, strain PAC10, hits give low values 0.996 | [5] 0.985 | [6] 0.987 | [7] 1.02 | [8] 1 | locus YNL322C, strain KRE1, hits give low values 0.924 | [9] 1 | [10] 0.91 | [11] 0.985

— PubChem BioAssay AID1159580 (chemical genetic matrix, 2015)
